Data: PubChem BioAssay AID1159580 (chemical genetic matrix, 2015)
Several values for one entry are separate records, joined by “and”; a condition that tells them apart may be missing. Identical values can stand only once. Screen size: about 5,500 compounds; about 2,000 (36%) were called active. About 18% were inconclusive and are not listed. Cut-off read from the data, not from the text of the source: active = normalized growth mostly below about 0.91 (no sharp cut-off); inconclusive = no clear call, values can overlap the other calls; inactive = mostly above about 0.92. The list shows a part of the results.

Assay: chemical genetic growth profiling, strain panel (AID 1159580);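 note: tested at 20 µM; growth read once vehicle control cultures reached saturation at 30 °C; 1 = growth at the plate median or of vehicle wells; lower values mean less growth of the strain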
Conditions: S. cerevisiae deletion strains, growth OD

Measured: normalized growth

NC1(C(=O)O)CCCC1
inactive: locus YAL013W, strain DEP1, active compounds read low 1 | locus YAL021C, strain ccr4, active compounds read low 1.01 | locus YAL026C, strain drs2, active compounds read low 1.02 | locus YAL030W, strain snc1, active compounds read low 1.02 | locus YBL061C, strain skt5, active compounds read low 1.01 | locus YBR009C, strain hhf1, active compounds read low 1 | locus YBR021W, strain FUR4, active compounds read low 0.989 | locus YBR023C, strain chs3, active compounds read low 1.02 | locus YBR171W, strain sec66, active compounds read low 1.03 | locus YBR229C, strain ROT2, active compounds read low 1.01 | locus YBR231C, strain swc5, active compounds read low 1.02 | locus YBR279W, strain paf1, active compounds read low 1.01 | locus YCL011C, strain gbp2, active compounds read low 1.02 | locus YCL016C, strain dcc1, active compounds read low 1.01 | locus YCL029C, strain bik1, active compounds read low 1.02 | locus YCL061C, strain MRC1, active compounds read low 1.02 | locus YCL069W, strain vba3, active compounds read low 1.02 | locus YCR088W, strain abp1, active compounds read low 1.02 | locus YDL005C, strain med2, active compounds read low 1.01 | locus YDL035C, strain GPR1, active compounds read low 1.01 | locus YDL040C, strain nat1, active compounds read low 1.01 | locus YDL074C, strain BRE1, active compounds read low 1.02 | locus YDL101C, strain DUN1, active compounds read low 1 | locus YDL134C, strain PPH21, active compounds read low 0.998 | locus YDL185W, strain tfp1, active compounds read low 0.989 | locus YDL192W, strain arf1, active compounds read low 0.998 | locus YDR001C, strain nth1, active compounds read low 1.02 | locus YDR069C, strain doa4, active compounds read low 1.03 | locus YDR101C, strain arx1, active compounds read low 1.01 | locus YDR137W, strain rgp1, active compounds read low 1 | locus YDR150W, strain NUM1, active compounds read low 1.01 | locus YDR159W, strain sac3, active compounds read low 0.995 | locus YDR162C, strain NBP2, active compounds read low 1.01 | locus YDR195W, strain ref2 1.03 | locus YDR297W, strain sur2, active compounds read low 1.01 | locus YDR318W, strain mcm21, active compounds read low 0.996 | locus YDR334W, strain swr1, active compounds read low 1.01 | locus YDR335W, strain msn5, active compounds read low 1.01 | locus YDR388W, active compounds read low 0.998 | locus YDR392W, strain spt3, active compounds read low 1.01 | locus YDR502C, strain sam2, active compounds read low 0.99 | locus YEL003W, strain gim4, active compounds read low 1.02 | locus YEL037C, strain rad23, active compounds read low 1.02 | locus YEL061C, strain CIN8 (second series), active compounds read low 1.02 | locus YEL061C, strain CIN8, active compounds read low 1.01 | locus YER015W, strain faa2, active compounds read low 1.02 | locus YER016W, strain bim1, active compounds read low 1.01 | locus YER110C, active compounds read low 1 | locus YER111C, strain swi4, active compounds read low 1.03 | locus YER155C, strain BEM2 (second series), active compounds read low 1.07 | locus YER155C, strain BEM2, active compounds read low 0.997 | locus YER167W, strain BCK2, active compounds read low 1.01 | locus YFR010W, strain ubp6, active compounds read low 1.02 | locus YGL078C, strain dbp3, active compounds read low 0.989 | locus YGL086W, strain mad1, active compounds read low 0.994 | locus YGL167C, strain pmr1, active compounds read low 1.01 | locus YGL173C, strain kem1, active compounds read low 1.02 | locus YGL227W, strain vid30, active compounds read low 1.02 | locus YGL240W, strain doc1, active compounds read low 1.04 | locus YGL248W, strain PDE1, active compounds read low 1.01 | locus YGL253W, strain hxk2, active compounds read low 1.02 | locus YGR135W, strain pre9, active compounds read low 0.998 | locus YGR252W, strain gcn5, active compounds read low 0.935 | locus YHR013C, strain ard1, active compounds read low 1.07 | locus YHR027C, strain rpn1, active compounds read low 1.01 | locus YHR030C, strain SLT2, active compounds read low 1.01 | locus YHR079C, strain IRE1 (second series), active compounds read low 0.996 | locus YHR079C, strain IRE1, active compounds read low 1.04 | locus YHR094C, strain hxt1, active compounds read low 0.998 | locus YHR129C, strain ARP1, active compounds read low 1.01 | locus YHR142W, strain chs7, active compounds read low 1.03 | locus YHR200W, strain rpn10, active compounds read low 0.997 | locus YIL066C, strain RNR3, active compounds read low 1.02 | locus YIL073C, strain SPO22, active compounds read low 1.02 | locus YIL125W, strain kgd1, active compounds read low 1 | locus YIR030C, strain dcg1, active compounds read low 1.01 | locus YJL092W, strain hpr5, active compounds read low 1.03 | locus YJL095W, strain BCK1 (second series), active compounds read low 1.01 | locus YJL095W, strain BCK1, active compounds read low 1.01 and 1.02 | locus YJL115W, strain asf1, active compounds read low 1.03 | locus YJL129C, strain trk1, active compounds read low 1.06 | locus YJL134W, strain LCB3, active compounds read low 1.01 | locus YJL154C, strain vps35, active compounds read low 1.02 | locus YJL164C, strain tpk1, active compounds read low 1.02 | locus YJL166W, strain qcr8, active compounds read low 1.02 | locus YJL168C, strain set2, active compounds read low 0.994 | locus YJL187C, strain SWE1 (second series), active compounds read low 1.01 | locus YJR043C, strain POL32, active compounds read low 1 | locus YJR066W, strain TOR1, active compounds read low 0.975
